In PubChem BioAssay (Tox21):
Results filed as inconclusive are left out. Calls of active or inactive are those of the source. Calls follow the shape of the full dose curve.

Target: Peroxisome proliferator-activated receptor gamma (Homo sapiens) (UniProt P37231)
Assay: qHTS assay to identify small molecule antagonists of the peroxisome proliferator-activated receptor gamma (PPARg) signaling pathway (AID 743191); also: nearly all actives have a fitted effect of over 30% in size
Settings: HEK293H PPARg-UAS-bla, beta-lactamase ratio, antagonist, 17 h; series mostly up to 62.6 µM; ratio activity, negative = inhibition: at the top concentration
Description: U.S. Tox21 Program National Center for Advancing Translational Sciences [NCATS] NIH Chemical Genomics Center [NCGC] U.S. Environmental Protection Agency [EPA] National Institutes of Environmental Health Sciences [NIEHS] National Toxicology Program [NTP] U.S. Food and Drug Administration [FDA] Tox21 Assay Overview: The peroxisome proliferator-activated receptors (PPARs) are lipid-activated transcription factors of the nuclear receptor superfamily with three distinct subtypes namely PPAR alpha, PPAR delta (also called PPAR beta) and PPAR gamma (PPARg). All these subtypes heterodimerize with Retinoid X receptor (RXR) and these heterodimers regulate transcription of various genes. PPAR-gamma receptor (glitazone receptor) is involved in the regulation of glucose and lipid metabolism. To identify the compounds that inhibit PPAR-gamma signaling, GeneBLAzer PPAR gamma UAS-bla HEK293H cell line (Invitrogen, Carlsbad, CA, USA) containing a beta-lactamase reporter gene under control of an Upstream Activator Sequence (UAS) was used to screen the Tox21 compound library.
Tox21 Assay Protocol Summary: PPARg-bla cells were dispensed at 3000 cells/6uL/well in 1536-well black wall/clear bottom plates using a Multidrop Combi (Thermo Fisher Scientific, Waltham, MA) dispenser. After the assay plates were incubated at 37C and 5% CO2 for 5 h, 23 nL of compounds dissolved in DMSO, positive controls or DMSO only was transferred to the assay plate by a Pintool station (Kalypsys, San Diego, CA). The assay plates were incubated at 37C for 17 h. After 1 uL of LiveBLAzerTM B/G FRET substrate was added using a Bioraptr Flying Reagent Dispenser (FRD) workstation (Beckman Coulter, Indianapolis, IN, USA), the plates were incubated at room temperature for 1 h, and fluorescence intensity was measured by an Envision plate reader (PerkinElmer, Shelton, CT).
% is scaled to controls: 0 for no effect and ±100 for the full control effect; potency is read from the fitted curve at half-maximal effect.

Peroxisome proliferator-activated receptor gamma (Homo sapiens), sequence (P37231 whole entry, looked up): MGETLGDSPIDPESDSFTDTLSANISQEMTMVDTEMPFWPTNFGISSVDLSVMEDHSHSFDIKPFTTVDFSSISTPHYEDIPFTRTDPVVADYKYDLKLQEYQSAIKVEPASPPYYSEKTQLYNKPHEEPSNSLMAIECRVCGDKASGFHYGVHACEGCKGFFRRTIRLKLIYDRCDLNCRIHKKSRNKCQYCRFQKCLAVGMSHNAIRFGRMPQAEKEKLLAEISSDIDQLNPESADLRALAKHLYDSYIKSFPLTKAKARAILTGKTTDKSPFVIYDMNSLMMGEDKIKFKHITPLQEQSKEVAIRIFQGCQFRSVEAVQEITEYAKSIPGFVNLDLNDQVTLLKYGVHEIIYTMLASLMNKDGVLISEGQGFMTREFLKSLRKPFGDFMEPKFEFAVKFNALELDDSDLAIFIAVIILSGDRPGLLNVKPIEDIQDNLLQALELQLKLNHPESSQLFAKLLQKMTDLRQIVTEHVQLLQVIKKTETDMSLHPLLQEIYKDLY

Structure (SMILES) | ratio activity, negative = inhibition | Potency
Nc1c(Cl)cc(Cl)cc1Cl | 22% (inactive) | –
C/C(=C(/OCCOc1ccc(Cl)cc1)c1ccc(Cl)cc1Cl)n1ccnc1 | 0.835% (inactive) | –
COc1cc(/C=C/C(=O)O[C@H]2CC[C@]34C[C@]35CC[C@]3(C)[C@@H]([C@H](C)CCC=C(C)C)CC[C@@]3(C)[C@@H]5CC[C@H]4C2(C)C)ccc1O | 1.83% (inactive) | –
COc1c(C)c2c(c(O)c1C/C=C(\C)CCC(=O)O)C(=O)OC2 | – | 0.473 µM (active)
CCCCCCCCS(=O)C(C)Cc1ccc2c(c1)OCO2 (stereo not given) | – | 56 µM (active)
CC(=O)OCC(C)OC(C)=O (stereo not given) | 4.57% (inactive) | –
Fc1ccc(C(c2ccc(F)cc2)N2CCN(C/C=C/c3ccccc3)CC2)cc1 | 4.37% (inactive) | –
ON=C1CCCC1 | -11.2% [at 81.1 µM] (inactive) | –
CCCC(C)c1ccccc1O (stereo not given) | 20.1% (inactive) | –
C=C(C)C(=O)OCC[N+](C)(C)C | – | 2.18 µM (active)
Cc1ccc(O)c(C(C)(C)C)c1 | -2.13% (inactive) | –
CC(=O)SC[C@@H](Cc1ccccc1)C(=O)NCC(=O)OCc1ccccc1 | 0.332% (inactive) | –
Cc1cccc(N(C)C(=S)Oc2ccc3c(c2)C2CCC3C2)c1 (stereo not given) | -16.8% (inactive) | –
Clc1ccc2nsnc2c1NC1=NCCN1 | 1.52% (inactive) | –
CC[C@H](c1ccc(O)cc1)[C@@H](CC)c1ccc(O)cc1 | – | 29.8 µM (active)
CCc1cc(Cc2cc(CC)c(N)c(CC)c2)cc(CC)c1N | – | 38.9 µM (active)
CN(C)CCCOC1(Cc2ccccc2)CCCCCC1 | -3.53% (inactive) | –
Cc1onc(-c2ccccc2Cl)c1C(=O)N[C@@H]1C(=O)N2[C@@H]1SC(C)(C)[C@@H]2C(=O)O | -12% (inactive) | –
O=C(NO)C1(NS(=O)(=O)c2ccc(Oc3ccc(F)cc3)cc2)CCOCC1 | 24.4% (inactive) | –
CCCCCOC(=O)CCCC | -5.7% (inactive) | –

Structure (SMILES) | ratio activity, negative = inhibition | Potency
COC(=O)c1cc(Cl)ccc1OC | -6.38% (inactive) | –
C[C@@H]1C[C@H]2[C@@H]3CCC4=CC(=O)C=C[C@]4(C)[C@@]3(Cl)[C@@H](O)C[C@]2(C)[C@@]1(OC(=O)c1ccco1)C(=O)CCl | -1.41% (inactive) | –
Cc1onc(-c2c(Cl)cccc2Cl)c1C(=O)N[C@@H]1C(=O)N2[C@@H]1SC(C)(C)[C@@H]2C(=O)O | -4.12% (inactive) | –
O=C1c2c(O)ccc(Nc3ccc(CCO)cc3)c2C(=O)c2c([N+](=O)[O-])ccc(O)c21 | – | 54.9 µM (active)
CC(NN)c1ccccc1 (stereo not given) | 1.63% [at 29.1 µM] (inactive) | –
Oc1ccc(Cl)cc1Sc1cc(Cl)ccc1O | – | 13.3 µM (active)
CNCc1cc(F)ccc1Oc1ccc(Cl)c(Cl)c1 | 17.9% (inactive) | –
CN(C/C=C/C#CC(C)(C)C)Cc1cccc2ccccc12 | 6.7% (inactive) | –
Nc1cc(C(F)(F)F)ccc1S | -0.683% (inactive) | –
C[C@H]1[C@H]2CC[C@H]3[C@@H]4CC=C5C[C@@H](N(C)C)CC[C@]5(C)[C@H]4CC[C@]23CN1C | 3.49% (inactive) | –
N#CC1(c2ccc(F)cc2)CCC(=O)CC1 | 8.28% (inactive) | –
NC(=O)NS(=O)(=O)c1ccc(N)cc1 | -7.68% (inactive) | –
O=C1CCCCCN1SSN1CCCCCC1=O | -2.8% (inactive) | –
CCCCCOc1ccccc1/C(=C\SC)n1ccnc1 | – | 29.8 µM (active)
CCCCCCCC(=O)[O-].CCCCCCCC(=O)[O-].[Zn+2] | 5.07% (inactive) | –
CCCC1O[C@@H]2C[C@H]3[C@@H]4CCC5=CC(=O)C=C[C@]5(C)[C@H]4[C@@H](O)C[C@]3(C)[C@]2(C(=O)CO)O1 (stereo not given in full) | – | inactive
Oc1ccc2cc(SSc3ccc4cc(O)ccc4c3)ccc2c1 | – | 13.8 µM (active)
CCC(Cl)C(Cl)C(Cl)CC(Cl)C(Cl)C(C)Cl (stereo not given) | -18.5% (inactive) | –
CCC(N)(CO)CO | -1.83% [at 81.1 µM] (inactive) | –
CSc1cnc(C)cn1 | 18.8% [at 81.1 µM] (inactive) | –
